JMJD2A Tudor inh: blocks the human JMJD2A Tudor domain; O75164; AlphaScreen JMJD2A-Tudor / H3K4me3 peptide binding; 390,000 compounds, 4.4% hits; Potency, µM (doses to about 114 µM), for inactives: at the highest dose activity change, negative = inhibition, actives largely listed as inhibitors; note: % is set by controls: 0 for no effect and ±100 for the full control effect; nearly all actives have a fitted effect of over 50% in size
G9a block: blocks human histone lysine methyltransferase G9a; Q96KQ7; G9a H3K9 monomethylation, AlphaScreen, 2 h; Potency, µM (series often up to 102 µM), for inactives: at the top dose activity, negative = inhibition, most hits filed as inhibitors; 350,000 compounds, 8.8% hits; AID 504332; note: % is set by controls: 0 for no effect and ±100 for the full control effect; nearly all actives have a fitted effect of over 75% in size
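G9a (20 nM) preincubated 15 min RT with compounds, then 500 nM biotinylated H3K9 peptide and 20 uM SAM added; 2 h RT reaction. Monomethyl-H3K9 product detected by AlphaScreen with anti-H3K9me1 antibody, streptavidin donor and anti-rabbit IgG acceptor beads.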
12-LOX inh: ALOX12 (human) lipoxygenase inhibition; P18054; purified 12hLO, xylenol orange hydroperoxide absorbance; Potency, µM (doses to about 108 µM), for the others: top-dose activity change, negative = inhibition, most hits filed as inhibitors; 580,000 compounds, 1.1% hits; AID 1671190; note: % is set by controls: 0 for no effect and ±100 for the full control effect
Target sequence (P18054 whole entry, looked up): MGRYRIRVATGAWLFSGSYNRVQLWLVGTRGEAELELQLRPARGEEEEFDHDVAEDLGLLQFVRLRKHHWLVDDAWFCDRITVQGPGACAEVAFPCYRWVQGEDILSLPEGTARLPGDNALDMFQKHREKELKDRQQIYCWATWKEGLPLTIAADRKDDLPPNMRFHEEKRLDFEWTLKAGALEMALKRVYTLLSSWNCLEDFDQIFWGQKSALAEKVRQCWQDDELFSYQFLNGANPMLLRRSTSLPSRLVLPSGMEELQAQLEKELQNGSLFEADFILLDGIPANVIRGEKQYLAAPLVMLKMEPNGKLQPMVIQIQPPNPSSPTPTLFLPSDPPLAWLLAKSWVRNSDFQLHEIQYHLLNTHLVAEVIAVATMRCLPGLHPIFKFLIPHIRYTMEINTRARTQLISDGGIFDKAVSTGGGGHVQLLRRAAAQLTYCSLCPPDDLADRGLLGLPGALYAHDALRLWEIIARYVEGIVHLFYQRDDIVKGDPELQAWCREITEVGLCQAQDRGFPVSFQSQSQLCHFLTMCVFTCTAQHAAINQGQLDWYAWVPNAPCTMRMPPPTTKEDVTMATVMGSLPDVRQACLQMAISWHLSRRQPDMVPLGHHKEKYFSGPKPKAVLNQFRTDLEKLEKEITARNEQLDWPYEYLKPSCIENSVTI
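Hydroperoxide product was detected by ferrous iron/xylenol orange as the 573 to 405 nm absorbance ratio. Arachidonic acid at 40 uM (final) was turned over for 30 min at room temperature by 150 nM human 12hLO, pH 7.0 Hepes buffer, after 15 min compound preincubation.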
BAZ2B inh: inhibitors of human BAZ2B bromodomain | Q9UIF8 | AlphaScreen BAZ2B-H3K14Ac peptide displacement | Potency, µM (top dose mostly 114 µM), for inactives: top-dose activity change, negative = inhibition, hits mostly inhibitors | 360,000 compounds, 4.4% hits | AID 504333; note: % is set by controls: 0 for no effect and ±100 for the full control effect; nearly all actives have a fitted effect of over 60% in size
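Multi-concentration screen (max 110 uM) measuring displacement of acetylated histone H3 peptide from BAZ2B by AlphaScreen, using 50 nM protein, 50 nM peptide and 10 ug/mL streptavidin donor plus Ni-chelate acceptor beads.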
Sfp PPTase inh: inhibitors of Bacillus subtilis Sfp phosphopantetheinyl transferase; Q9F4F7; Biochemical Sfp PPTase activity, qHTS; Potency, µM, for inactives: largest response in the series, negative = inhibition, hits mostly inhibitors; 310,000 compounds, 3.5% hits; AID 1490;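 note: the enzyme is Sfp with the accession as filed and its product quenches rhodamine fluorescence; 0% = enzyme reaction without inhibitor and -100% = no enzyme wells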
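Fluorescence-quenching assay with 15 nM Sfp, 5 uM rhodamine-CoA and 12.5 uM BHQ-2-labelled ybbR peptide in pH 7.6 Hepes/MgCl2 buffer. Enzyme was pre-incubated with compound for 15 min at room temperature. Rate was taken from the 30-min fluorescence change (525/598 nm).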
HP1b chromo inh: blocks HP1-beta chromodomain binding to methylated histone tails; AlphaScreen HP1-beta / biotin-H3K9me3 peptide binding; 390,000 compounds, 0.56% hits; P83916; Potency, µM (top dose mostly 114 µM), without a hit: at the highest dose activity change, negative = inhibition, usual class: inhibitors; note: nearly all actives have a fitted effect of over 70% in size
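AlphaScreen: HP1-beta (50 nM) preformed 30 min with biotin-H3(1-18)K9me3 peptide (50 nM) in PBS pH 7.4, 0.01% Tween-20. Compound added for 30 min at RT, then streptavidin donor/nickel chelate acceptor beads (10 ug/mL) for 30 min.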
* = called active by the depositor; u = inconclusive; x = not tested or not shown; [ ] = dose if it differs, or a comment. Hits are enriched below; roughly 8.7% of the tested compounds scored in any of these assays. Calls come from the whole dose curve; as a rule, active = well fitted curve in the direction sought with a large enough effect; inconclusive = small, poorly fitted or top-dose-only effect, or another doubt; inactive = no such curve, though single readings can be large; an effect the other way counts as inactive or inconclusive. Potency is the fitted concentration of half-maximal effect.

SMILES	JMJD2A Tudor inh	G9a block	12-LOX inh	BAZ2B inh	Sfp PPTase inh	HP1b chromo inh
CN(C)c1ccc(NC(=O)CN2CCC(NC(=O)C3CCCCC3)CC2)cc1	u	u	-14%	-38%	0%	-18%
COc1ccc(C(=O)N2C[C@@H]3OCC(=O)N(CC4CC4)[C@@H]3C2)cc1	x	x	6%[176 µM]	x	x	x
CNS(=O)(=O)c1ccc(NC(=O)c2csc(C)c2)cc1	8%	60%	u	-12%	21%	36%
O=C(CN(Cc1ccccc1)C(=O)CSc1nnc(COc2ccccc2)o1)NC1CCCC1	-12%	10µM*	-1%	-2%	79µM*	-8%
CCOC(=O)c1c(/N=C/c2cc(OC)cc([N+](=O)[O-])c2O)sc(C)c1C	u	20µM*	u	50µM*	u	u
CCCn1c(=S)[nH]c2ccccc2c1=O	-5%	-44%	9%	-17%	23%	11%
COC(=O)C1=C(C)N(c2ccc(OC)c(OC)c2)C(=O)/C1=C\c1ccco1	-13%	u	-20%	35µM*	-15%	7%
CCSc1ccc2nnc(-c3ccc(F)cc3)n2n1	8%	18µM*	u	0%	4%	47%
COc1ccc(NC2CCCN(C(=O)CCc3cccc(F)c3)C2)cc1 (stereo unspecified)	u	50µM*	u	u	2%	-17%
O=C(NCCc1cccs1)C1CCN(c2ccc(C(F)(F)F)cn2)CC1	x	x	10%	x	x	x
CCc1ccc(NC(=O)N(Cc2ccc(C)cc2)Cc2cccn2-c2nnc(N3CCCC3=O)s2)cc1	-29%	-11%[59 µM]	-17%	-11%	x	3%
COc1ccc(S(=O)(=O)Nc2cc(Sc3ncn[nH]3)c(O)c3ccccc23)cc1	5.6µM*	1.6µM*	u	45µM*	3.5µM*	u
O=c1[nH]c(CN2CCCCC2)nc2ccccc12	u	u	u	-8%	-17%	15%
Cc1ccc(-c2nnc3ccc(N4CCCC4)nn23)nc1	x	x	13%[176 µM]	x	x	x
Cc1ccc(NC(=S)NCC2(C)CC(NC(=S)Nc3ccc(C)cc3C)CC(C)(C)C2)c(C)c1 (stereo unspecified)	x	x	7.1µM*	x	x	x
COc1ccc2c(-c3ccc(OCCN4CCOCC4)cc3)c(-c3ccccc3OC)sc2c1	u	x	x	x	x	-17%
O=C(NNC(=O)c1ccccc1[N+](=O)[O-])c1ccccc1[N+](=O)[O-]	-19%	10µM*	132%	0%	-61%	-2%
Cc1cc(NC(=O)CN2CCCCC2)no1	u	u	u	56µM*	-10%	u
CCN1CCN(CCOCCOc2ccccc2-c2ccccc2)CC1	x	7.9µM*	x	20µM*	50µM*	x
CC(C)OC(=O)CC1C(=O)NCCN1C(=S)NC(=O)CCc1ccccc1 (stereo unspecified)	-7%	u	-12%	-1%	16%	48%
Fc1cc(CSc2nccc(C(F)(F)F)n2)c2ncccc2c1	x	x	-18%	x	x	x
COCC(=O)NC(c1ccccc1)c1ccccc1	-1%	23%[59 µM]	13%	2%	11%	58%
COc1ccc(C2=CC(c3cc(OC)c(OC)c(OC)c3)NC(=S)N2)cc1 (stereo unspecified)	-19%[11.4 µM]	6.3µM*	u	-28%	14%	-16%
CC(C)NC(=O)c1cnc2sc(N3CCCCCC3)nn2c1=O	-2%	10%[59 µM]	u	-11%	x	1%
COCCn1c(C)cc(C2=NNC(=Nc3ccc(Cl)cc3Cl)SC2)c1C	-34%	u	u	-36%	56µM*	-18%
SMILES	JMJD2A Tudor inh	G9a block	12-LOX inh	BAZ2B inh	Sfp PPTase inh	HP1b chromo inh
O=C(NCc1ccc(F)cc1)c1ccc[n+]([O-])c1	x	x	9%	x	x	x
CCc1nc2c(c(-c3ccc(Cl)cc3)n1)CCN([S+](=O)([O-])c1c(C)noc1C)CC2	x	x	32%	x	x	x
CN1CCCN(C(=O)c2ccc(Cl)cc2)c2ccccc21	x	x	32µM*	x	x	x
Cc1cc(C)c(C#N)c(SCC(=O)c2ccccc2)n1	16%	x	-9%	-4%	-10%	148%
CC(=O)Nc1ccc(NC(=O)CSC2=NS(=O)(=O)c3cc(Cl)ccc3N2)cc1	-14%	10µM*	-24%	-30%	x	6%
CC(C)C(=O)Nc1cc2c(cc1Sc1ccccc1Cl)n(C)c(=O)n2C	x	x	3%	x	x	x
O=C(Oc1ccc2c(=O)c(Cl)coc2c1)c1ccncc1	-2%[57.1 µM]	35µM*	0%	u	-18%	40%
COc1ccc(-c2nn(-c3ccccc3)cc2/C=N/NC(=S)NC(C)C)cc1OC	-33%	-5%[59 µM]	35µM*	u	11%	-15%
CCc1ccc(CNCCN2CCCC2)cc1	x	x	-20%	x	x	x
O=C(/C=C/Nc1ccc(F)cc1F)c1cccs1	-19%	14µM*	-24%	-1%	u	21%
O=C1NC2CCCCC2C(=O)N1OS(=O)(=O)c1ccccc1 (stereo unspecified)	u	x	u	x	x	50µM*
CC(=O)Nc1cccc(NC(=O)CSc2ncc(-c3ccc(Cl)cc3)n2Cc2ccco2)c1	u	13µM*	-30%	13µM*	u	u
c1ccc(N2CCN(c3ccccc3)C2c2cccnc2)cc1	u	u	-4%	u	-3%	-18%
COc1cc(OC)c(C2CC(=O)N3CN(C)CSC3=C2C#N)cc1OC (stereo unspecified)	4µM*	1.3µM*	16µM*	-36%	3.5µM*	-24%
NC(=O)c1ccc[n+]([O-])c1	x	x	-30%	x	x	x
O=C(COc1coc(CN2CCCc3ccccc32)cc1=O)Nc1ccc([N+](=O)[O-])cc1	-18%	11µM*	u	-9%	x	8%
COCCC(=O)N1C[C@@H](Oc2ccccc2)C[C@@H]1C(=O)N1CCOCC1	x	x	35%	x	x	x
Cc1cccc(C)c1-n1nnnc1SCC(=O)c1ccc(Br)s1	x	x	-28%	x	x	x
CC(=O)NCCNc1cc(C)c2ccc(Cl)cc2n1	x	x	23%	x	x	x
Cc1ccccc1C(=O)NC1CCN(c2cc(-c3ccccc3)[nH]n2)C1 (stereo unspecified)	x	x	39%	x	x	x
COc1ccc(C(=O)/C=C/c2ccc(OC)c(O)c2)c(F)c1	-31%	u	u	-10%	50µM*	-7%
CC(=O)Nc1ccc(S(=O)(=O)NCCSCc2ccco2)cc1	-27%	u	-11%[57.4 µM]	-15%	32µM*	6%
CCN(CC)c1ccc(NC(=O)CN(C)Cc2cccs2)cc1	40µM*	8.9µM*	1%	32µM*	-10%	45µM*
Cc1ccc2nc(C)c(C(=O)/C=C/c3ccccc3)c(-c3ccccc3)c2c1	x	x	-2%	x	x	x
OCC[C@@H]1C[C@H](O)[C@@H](O)[C@@]2(CCCc3ccccc3O2)O1	-21%	28µM*	-33%	-18%	-6%	45%

Assay outcomes from PubChem.
